# Measured values as given in PubChem BioAssay.
# For part of these data: Entries with a potency or affinity are not part of this list. Calls of active or inactive are those of the source.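 How the source made its calls, unless noted: active means fitted half-maximal concentration within 10 nM to 100 µM, steepness 0.5 to 2, significant signal drop, low assay interference; inactive means the rest.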
# Experiments:
# [1] = biological target: Cell division control protein 42 homolog (Homo sapiens) (UniProt P60953); test: activated mutant Cdc42 GTP-binding inhibitors, dose response, biochemical, multiplex bead flow cytometry, Bodipy-FL-GTP (AID 1333;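 active means fitted half-maximal concentration within the tested dose range, moderate curve steepness, a statistically real signal drop, and little compound fluorescence or tag-binding interference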)
# Sequence of Cell division control protein 42 homolog (Homo sapiens) (P60953 whole entry, looked up): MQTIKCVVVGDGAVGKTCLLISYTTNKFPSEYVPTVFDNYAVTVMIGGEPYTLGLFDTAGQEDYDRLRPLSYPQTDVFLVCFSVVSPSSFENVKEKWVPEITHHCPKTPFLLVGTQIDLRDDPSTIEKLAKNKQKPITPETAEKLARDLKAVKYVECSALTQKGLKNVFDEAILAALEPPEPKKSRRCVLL
# [2] = biological target: Cell division control protein 42 homolog (Homo sapiens) (UniProt P60953); test: wildtype Cdc42 GTP-binding inhibitors, dose response, biochemical, multiplex bead flow cytometry, Bodipy-FL-GTP (AID 1334;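 active means fitted half-maximal concentration within the tested range, moderate curve steepness, significant signal drop, and little compound fluorescence or bead-linkage interference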); settings: bead-based flow cytometry, Bodipy-FL-GTP binding to GST-Cdc42; at 100 µM (top of the series) unless noted
# [3] = biological target: GTPase HRas (Homo sapiens) (UniProt P01112); test: inhibitors of GTP binding to wildtype Ras, dose response, biochemical, multiplex bead flow cytometry (AID 1335); settings: bead-based flow cytometry, Bodipy-GTP binding to GST-Ras; at 100 µM (top of the series) unless noted
# Sequence of GTPase HRas (Homo sapiens) (P01112 whole entry, looked up): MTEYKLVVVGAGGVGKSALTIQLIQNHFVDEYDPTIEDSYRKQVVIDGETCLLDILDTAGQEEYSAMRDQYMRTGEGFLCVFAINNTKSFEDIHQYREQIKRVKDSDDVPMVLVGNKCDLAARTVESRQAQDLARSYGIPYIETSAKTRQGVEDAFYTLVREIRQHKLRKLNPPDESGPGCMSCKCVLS
# [4] = tested on: Ras-related protein Rab-7a (dog), GTP binding; test: Rab7 GTP binding inhibitors, potency, dose response, biochemical, wildtype, multiplex bead flow cytometry (AID 1336; call rule not given here)
# [5] = biological target: Ras-related C3 botulinum toxin substrate 1 (Homo sapiens) (UniProt P63000); test: wildtype Rac1 GTP binding inhibitors, dose response, biochemical, multiplex bead flow cytometry (AID 1340;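 active means dose curve with midpoint inside tested range, moderate steepness, plateau gap beyond fit error, low compound glow and bead-link interference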); settings: GST-Rac1 beads, Bodipy-FL-GTP binding; at 100 µM (top of the series) unless noted
# [6] = biological target: GTPase HRas (Homo sapiens) (UniProt P01112); test: activated Ras mutant GTP binding inhibitors, dose response, biochemical, multiplex bead flow cytometry (AID 1341;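 active means dose-response curve with midpoint inside the tested range, moderate steepness, significant amplitude and little compound fluorescence or bead-attachment interference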;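 further: GST-tagged constitutively activated Ras mutant immobilized on beads and multiplexed with other GTPases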)
Structure (SMILES),outcome [1],"fluorescence, percent of control (lower = inhibition) [2] [%]","GTP binding, percent of control [3] [%]",outcome [4],"GTP binding signal, raw median fluorescence (lower = inhibition) (MCF (arbitrary fluorescence units)) [5]",outcome [6]
CCOc1ccc(-n2nc3c(SCCN4CCCC4)nnc(C)c3c2C)cc1,inactive,57.3,71.4,inactive,230,inactive
CCOC(=O)Cn1c(=O)c2c(nc(N3CCCCC3)n2C)n(C)c1=O,inactive,52.2,63.3,inactive,168,inactive
C/C(=C1/SC(=S)N(CCC(=O)O)C1=O)c1ccc(O)cc1,inactive,29.5,80.9,inactive,254,inactive
CCOc1cc(/C=N/NC(=O)c2cccs2)cc([N+](=O)[O-])c1O,inactive,25.2,57.7,inactive,108,inactive
COc1cc(/C=N/NC(=O)c2cc3ccccc3cc2O)ccc1OCCN1CCCCC1,inactive,39.4,91.1,inactive,328,inactive
O=[N+]([O-])c1cc2oc3c(c2c(C=NCc2ccccc2)c1O)CCCC3,inactive,44.5,58.7,inactive,179,inactive
Cc1cc(=O)[nH]c2c(N=Nc3ccc(O)cc3)c(N)nn12,inactive,31.3,69.7,inactive,161,inactive
O=C(O)c1cc2ccccc2nc1OCCc1ccccc1,inactive,55.8,222,inactive,50.3,inactive
Cc1cc(C)cc(C(=O)N(NC(=O)Nc2ccc(Cl)cc2)C(C)(C)C)c1,inactive,94.9,150,inactive,186,inactive
Cc1cccc(CN2C(=O)N/C(=C/c3ccc(C)s3)C2=O)c1,inactive,72,82.5,inactive,201,inactive
Cc1cc2ccccn2c1C(=O)c1ccc(NN)c([N+](=O)[O-])c1,inactive,35.2,83.1,inactive,240,inactive
C=CCc1cc(/C=C/c2nc(O)c([N+](=O)[O-])c(=O)[nH]2)cc(OC)c1O,inactive,31.5,77.1,inactive,177,inactive
CN1CCN(S(=O)(=O)c2cccc(C(=O)Nc3sc4c(c3C(N)=O)CCCC4)c2)CC1,inactive,43.6,57.3,inactive,150,inactive
O=C(O)c1cc([N+](=O)[O-])ccc1NCc1ccccc1,inactive,121,149,inactive,105,inactive
O=C(Nc1cccc2ccccc12)c1cnccn1,inactive,85.4,156,inactive,181,inactive
CCC(C)N1C(=O)/C(=C/c2c(NCCCOC(C)C)nc3c(C)cccn3c2=O)SC1=S (stereo not given),inactive,130,136,inactive,244,inactive
COc1ccc(NC(=S)N(CCN(C)C)C(C)c2ccco2)cc1Cl (stereo not given),inactive,49.2,60.4,inactive,210,inactive
CCCNC(=O)Cn1c(=O)/c(=C\c2ccc(-c3ccc([N+](=O)[O-])cc3)o2)s/c1=C\C(=O)C(C)(C)C,inactive,115,126,inactive,300,inactive
COc1ccc2o/c(=N/NC(=O)c3cccs3)c(C(N)=O)cc2c1,inactive,28.1,64.4,inactive,160,inactive
Cn1c(=O)c2c(ncn2CC(O)CNc2cccc(Cl)c2)n(C)c1=O (stereo not given),inactive,47.1,101,inactive,363,inactive

Structure (SMILES),outcome [1],"fluorescence, percent of control (lower = inhibition) [2] [%]","GTP binding, percent of control [3] [%]",outcome [4],"GTP binding signal, raw median fluorescence (lower = inhibition) (MCF (arbitrary fluorescence units)) [5]",outcome [6]
Cc1cc(N/N=C/c2ccc(O)cc2O)nc(-n2nc(C)cc2C)n1,inactive,41,53.3,inactive,141,inactive
COc1ccc(OC)c(Nc2nc(-c3sc(N)nc3C)cs2)c1,inactive,32.7,72.6,inactive,179,inactive
Cc1ccc(C(=O)O)c(NCc2c(C)cccc2C)n1,inactive,58.8,224,inactive,54.1,inactive
COc1cc(CCNc2ccc3nnc(-c4ccccc4)n3n2)cc(OC)c1OC,inactive,34.8,44,inactive,123,inactive
O=C(COc1ncnc2cc([N+](=O)[O-])ccc12)NC(=O)NC1CCCCC1,inactive,31.6,70.8,inactive,153,inactive
Cc1cccc(CSc2ncccc2C(=O)O)c1,inactive,69.2,70.8,inactive,314,inactive
COc1cccc(NC(=O)CSc2nc3c([nH]c4ccccc43)c(=O)n2C)c1,inactive,42.8,92.1,inactive,293,inactive
CCOC(=O)C1=NN(c2ccc(C)cc2)CC1C(=O)OC (stereo not given),inactive,41.5,86.3,inactive,244,inactive
O=C(NC1CCCCC1)C(c1ccco1)N(Cc1ccco1)C(=O)c1ccco1 (stereo not given),inactive,90.7,174,inactive,176,inactive
O=c1[nH]c(N/N=C\c2ccc3c(c2)OCO3)nc2ccccc12,inactive,80.8,118,inactive,202,inactive
O=C1c2ccccc2C(=O)N1CCCCN(C(=O)c1cc2ccccc2oc1=O)c1ccc(Cl)cc1,inactive,51.3,60.9,inactive,210,inactive
CCN1CCN(c2nc3c(c(=O)n(C)c(=O)n3C)n2Cc2cccc3ccccc23)CC1,inactive,43.1,92.2,inactive,314,inactive
O=C(O)c1cccnc1SCc1ccc([N+](=O)[O-])cc1,inactive,71.2,92,inactive,45.6,inactive
Cc1ccc(NC(=S)NNC(=O)c2cn(C)nc2C)cc1,inactive,83.7,166,inactive,180,inactive
Cc1ccn2c(NCc3ccc4c(c3)OCO4)c(-c3ccc(O)cc3)nc2c1,inactive,60.4,75,inactive,0,inactive
COc1cccc(-c2cc(C(F)(F)F)c(C#N)c(=O)[nH]2)c1,inactive,30,75.7,inactive,230,inactive
CCN(CC)c1ccc(/C=N/OCC(=O)Nc2cccc(C)c2)cc1,inactive,65.3,74.6,inactive,0,inactive
COCCn1c(N)c(C(=O)Nc2sc3c(c2C(=O)OC)CCCC3)c2nc3ccccc3nc21,inactive,52,108,inactive,120,inactive
Cc1ccc(/C(N)=N/OC(=O)CCC2CCCCC2)cc1,inactive,80.5,154,inactive,180,inactive
NOC(=O)c1cccnc1SCCc1ccccc1,inactive,45.9,125,inactive,63,inactive

Structure (SMILES),outcome [1],"fluorescence, percent of control (lower = inhibition) [2] [%]","GTP binding, percent of control [3] [%]",outcome [4],"GTP binding signal, raw median fluorescence (lower = inhibition) (MCF (arbitrary fluorescence units)) [5]",outcome [6]
COc1ccccc1OCCn1cc(C(=O)O)c2c(C)cccc21,inactive,56.8,202,inactive,55.3,inactive
Cc1ccc(OCc2ccccc2C)c(C(=O)O)c1,inactive,58.3,207,inactive,54.4,inactive
COc1cc(/C=N/Nc2nncn2/N=C/c2ccc(O)c(OC)c2)ccc1O,inactive,30.7,68.3,inactive,147,inactive
COc1cc(/C=N/NC(=O)CN(Cc2ccco2)S(=O)(=O)c2ccccc2)ccc1O,inactive,32.8,46.1,inactive,104,inactive
COc1cc(/C=N/NC(=O)Nc2cccc3nsnc23)cc(OC)c1OC,inactive,60.6,105,inactive,126,inactive
Cc1ccc(Nc2nc(-c3c(C)nc4ncccn34)cs2)cc1,inactive,29.8,43.7,inactive,103,inactive
CCOc1cc(/C=N/NC(=O)c2cc(-c3cccnc3)nc3ccccc23)ccc1O,inactive,33.8,80.2,inactive,188,inactive
COc1cc(/C=C(\C#N)c2nc3ccc(C)cc3[nH]2)cc([N+](=O)[O-])c1O,inactive,25.3,61.6,inactive,151,inactive
CC(=O)OC(C(=O)NC1CCCCC1)c1ccc(Cl)cc1 (stereo not given),inactive,34.5,82.1,inactive,240,inactive
CCCN1C(=O)/C(=C\C=C2/Sc3ccccc3N2CC)SC1=S,inactive,34.7,57.8,inactive,181,inactive
Cc1cc(OCCSc2nc3ccccc3n2CC(=O)O)ccc1Cl,inactive,58.4,85.5,inactive,29.6,inactive
CCCOc1ccc(C(CC(=O)O)NC(=O)c2sc3ccccc3c2Cl)cc1 (stereo not given),inactive,28.6,78.9,inactive,258,inactive
O=C(O)c1cccnc1SCc1cccc(F)c1,inactive,78.4,92.9,inactive,52.6,inactive
Cc1ccc(/C=N/N(C)C2=NS(=O)(=O)c3ccccc32)o1,inactive,27.1,57.3,inactive,132,inactive
Cc1c(NC(=O)CCN2C(=O)c3ccccc3C2=O)c(=O)n(-c2ccccc2)n1C,inactive,42.1,90.3,inactive,322,inactive
CCOC(=O)c1cnc2c(C#N)cnn2c1N,inactive,33.6,72.1,inactive,167,inactive
Cc1ccc(/C=C/C(=O)c2ccccc(=O)c2O)cc1C,inactive,37.3,81.8,inactive,245,inactive
O=C(CNC(=O)c1ccco1)OCN1C(=O)c2ccccc2C1=O,inactive,52,66.1,inactive,220,inactive
C=CCN1C(=NC(=O)CCCC(=O)O)SC2CS(=O)(=O)CC21 (stereo not given),inactive,38.3,85.7,inactive,312,inactive
Cc1ccc(CSc2nc3[nH]ncc3c(=O)[nH]2)cc1,inactive,37.4,80.6,inactive,173,inactive
